Consider 16 compounds from PubChem BioAssay.

Test [1] can be described thus: StAR promoter reporter inhibitors, counter-screen for LRH-1 inverse agonist project, cell-based, luminescence, high throughput (AID 651611; in the data active = inhibition above about 28%). The settings on record: StAR promoter luciferase reporter counterscreen, at 3.6 µM, stronger effect = higher value. In general terms: Counterscreens check selectivity or assay interference.
Test [2] addresses Nuclear receptor subfamily 5 group A member 2 (Homo sapiens) (UniProt O00482). As to the kind of experiment: NR5A2 activity suppression in reporter cells – cell-based, luminescence, confirmation (AID 651613; in the data active = inhibition above about 42%;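 note: HEK293T cells co-transfected with LRH-1 and StAR promoter luciferase reporter; 0% = vehicle wells and 100% = parental cells lacking receptor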). The conditions noted are these: cell-based LRH-1 luciferase reporter, inverse agonism; at 3.6 µM; stronger effect = higher value.
Test [3] has as its target Steroidogenic factor 1 (Homo sapiens) (UniProt Q13285). As to the kind of experiment: inverse agonism at SF1 nuclear receptor – cell-based, luminescence, high throughput, counter-screen for LRH-1 inverse agonist project (AID 651614).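 Note: cells cotransfected with StAR promoter reporter and SF1 expression vector; 0% = vehicle on cells with receptor and 100% = vehicle on cells lacking receptor.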 The settings on record: cell-based SF1 luciferase reporter, at 3.6 µM, stronger effect = higher value.
The nature of test [4]: compounds suppressing VP16-driven luciferase signal – cell-based, luminescence, high throughput, counter-screen for LRH-1 inverse agonist project (AID 651615; in the data active = inhibition above about 33%). The settings on record: Gal4-VP16 luciferase reporter cells, at 3.6 µM, stronger effect = higher value.
Test [5] deals with transactivating tegument protein VP16 (Human herpesvirus 1). As to the kind of experiment: compounds suppressing VP16-driven luciferase signal – cell-based, luminescence, single concentration, counter-screen for SRC2 inhibitor project (AID 652007; in the data active = inhibition above about 36%). The settings on record: cell-based VP16 transactivation luciferase reporter, at 8.9 µM, stronger effect = higher value.
Test [6] deals with Nuclear receptor coactivator 2 (Homo sapiens) (UniProt Q15596). As to the kind of experiment: inhibition of GAL4-SRC2 driven luciferase expression – cell-based, luminescence, HEK293, triplicate, confirmation (AID 652008;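 active = mean inhibition above 46.5%, the solvent-only control mean plus 3 SD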;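 note: 0% = DMSO-treated cells and 100% = Gossypol at 36 µM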). The settings on record: HEK293 GAL4-SRC2 luciferase reporter, at 8.9 µM, stronger effect = higher value.
Nuclear receptor coactivator 2 (Homo sapiens), sequence (Q15596 whole entry, looked up, the tested form may be a part): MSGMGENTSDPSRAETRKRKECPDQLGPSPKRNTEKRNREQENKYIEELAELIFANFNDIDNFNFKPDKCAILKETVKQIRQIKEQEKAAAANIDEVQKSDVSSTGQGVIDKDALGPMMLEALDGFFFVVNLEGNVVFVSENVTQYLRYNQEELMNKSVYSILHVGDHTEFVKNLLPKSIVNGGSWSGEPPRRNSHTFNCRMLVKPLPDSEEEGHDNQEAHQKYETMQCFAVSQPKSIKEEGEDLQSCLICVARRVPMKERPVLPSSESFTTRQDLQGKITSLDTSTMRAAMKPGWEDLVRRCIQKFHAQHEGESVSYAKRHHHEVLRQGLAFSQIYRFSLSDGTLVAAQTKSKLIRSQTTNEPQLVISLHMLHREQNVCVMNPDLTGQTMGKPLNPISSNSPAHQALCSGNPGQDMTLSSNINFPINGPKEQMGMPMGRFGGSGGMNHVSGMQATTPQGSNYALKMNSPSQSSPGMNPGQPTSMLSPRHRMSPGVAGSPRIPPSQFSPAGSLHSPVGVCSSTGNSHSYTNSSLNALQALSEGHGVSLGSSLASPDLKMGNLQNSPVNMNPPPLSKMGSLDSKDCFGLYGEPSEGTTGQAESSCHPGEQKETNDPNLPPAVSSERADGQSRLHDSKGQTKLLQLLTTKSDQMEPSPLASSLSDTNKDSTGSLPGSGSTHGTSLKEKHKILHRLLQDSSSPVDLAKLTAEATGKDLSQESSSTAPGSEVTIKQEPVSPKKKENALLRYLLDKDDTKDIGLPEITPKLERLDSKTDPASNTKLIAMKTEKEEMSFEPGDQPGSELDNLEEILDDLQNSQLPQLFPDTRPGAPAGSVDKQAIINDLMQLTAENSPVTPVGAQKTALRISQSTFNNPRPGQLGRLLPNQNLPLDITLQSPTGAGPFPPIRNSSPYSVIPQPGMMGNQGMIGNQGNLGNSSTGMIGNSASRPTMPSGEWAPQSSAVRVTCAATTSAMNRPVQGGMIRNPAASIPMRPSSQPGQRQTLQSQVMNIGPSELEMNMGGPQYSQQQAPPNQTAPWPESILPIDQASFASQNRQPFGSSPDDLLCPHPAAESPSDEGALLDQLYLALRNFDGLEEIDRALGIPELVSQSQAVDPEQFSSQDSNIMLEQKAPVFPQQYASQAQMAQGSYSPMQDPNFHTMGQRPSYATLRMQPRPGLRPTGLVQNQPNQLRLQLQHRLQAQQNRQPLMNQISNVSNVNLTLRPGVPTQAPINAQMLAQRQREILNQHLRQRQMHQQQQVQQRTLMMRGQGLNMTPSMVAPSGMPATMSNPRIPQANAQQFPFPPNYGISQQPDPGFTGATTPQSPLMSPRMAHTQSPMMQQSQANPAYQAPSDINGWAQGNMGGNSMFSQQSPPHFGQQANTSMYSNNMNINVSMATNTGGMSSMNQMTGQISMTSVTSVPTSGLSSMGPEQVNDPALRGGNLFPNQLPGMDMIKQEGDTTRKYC

A number with no mark means an inactive call. Activity calls are given as the source filed them. Cut-off read from the data, not from the text of the source, unless noted: active = inhibition above about 44%; inactive = the rest.

Nuclear receptor subfamily 5 group A member 2 (Homo sapiens), sequence (O00482 whole entry, looked up): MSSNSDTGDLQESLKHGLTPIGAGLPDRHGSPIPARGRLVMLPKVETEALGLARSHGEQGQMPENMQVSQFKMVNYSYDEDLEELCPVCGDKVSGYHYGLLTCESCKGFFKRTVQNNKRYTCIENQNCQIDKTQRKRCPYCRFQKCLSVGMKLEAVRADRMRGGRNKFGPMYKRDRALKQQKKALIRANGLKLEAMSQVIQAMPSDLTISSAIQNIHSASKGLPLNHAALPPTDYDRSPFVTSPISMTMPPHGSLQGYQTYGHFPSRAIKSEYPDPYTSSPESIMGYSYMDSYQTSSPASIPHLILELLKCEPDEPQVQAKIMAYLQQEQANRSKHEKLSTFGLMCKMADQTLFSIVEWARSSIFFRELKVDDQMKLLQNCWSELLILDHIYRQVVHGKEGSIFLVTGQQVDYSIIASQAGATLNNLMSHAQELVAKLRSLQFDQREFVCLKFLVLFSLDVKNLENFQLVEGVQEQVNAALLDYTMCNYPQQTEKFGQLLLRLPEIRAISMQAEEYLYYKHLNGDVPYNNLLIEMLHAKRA
Steroidogenic factor 1 (Homo sapiens), sequence (Q13285 whole entry, looked up, the tested form may be a part): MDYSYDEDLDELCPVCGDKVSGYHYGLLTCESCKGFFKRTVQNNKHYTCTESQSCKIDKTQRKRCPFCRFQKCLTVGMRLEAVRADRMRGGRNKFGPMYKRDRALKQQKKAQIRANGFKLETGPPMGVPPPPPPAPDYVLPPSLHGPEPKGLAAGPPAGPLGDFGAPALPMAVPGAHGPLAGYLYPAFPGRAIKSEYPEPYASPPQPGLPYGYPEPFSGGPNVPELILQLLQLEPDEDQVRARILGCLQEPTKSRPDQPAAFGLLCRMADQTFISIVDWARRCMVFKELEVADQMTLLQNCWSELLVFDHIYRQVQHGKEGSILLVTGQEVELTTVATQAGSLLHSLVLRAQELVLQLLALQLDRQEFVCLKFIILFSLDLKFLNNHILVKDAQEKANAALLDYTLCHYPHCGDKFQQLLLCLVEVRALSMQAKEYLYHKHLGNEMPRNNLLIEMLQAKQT

Usually inhibition stands for the drop in the measured response relative to a control, in per cent. Take `COc1ccc(N2CCN(C(=O)CN3C(=O)NC4(CCCCCC4)C3=O)CC2)cc1`: the inhibition in test [1] was 7.32%; in test [2], 46.6% (active); in test [3], 43.3% (active); in test [4], -4.03%.
As to `Cc1no[n+]([O-])c1COc1ccc(/C=C2\NC(=S)NC2=O)cc1`, the inhibition in test [1] was -5.62%; in test [2], 48.3% (active); in test [3], 45.9% (active); in test [4] it was -19.4%.
For the compound `CN1CCN(C2=C(Cl)C(=O)N(c3ccc(Cl)c(Cl)c3)C2=O)CC1`, the inhibition in test [1] was 11.1%; in test [2], 39.3%; in test [3], 41.6%; in test [4], -5.07%.
For `CCCc1cc(=O)oc2c(C)c(OCC(=O)NCCN3CCOCC3)ccc12` the same measures were 6.59%, 43.8% (active), 46.3% (active) and -19.2%.
As for `COc1ccc(C)cc1NS(=O)(=O)c1ccc(-c2cnc(C3CC3)o2)cc1`, the inhibition in test [1] is 41.5% (active); in test [2] it was 41.9% (active); in test [3], 58% (active); in test [4] it was 54.5% (active); in test [5] it was 6.98%; in test [6], 34.7%.
On to `CC1(C)CC(=O)C=C(c2ccc3c(c2)OCO3)C1`, for which the inhibition in test [1] was -7.31%; in test [2] it was 40.6%; in test [3], 42.1%; in test [4], 2.47%.
The corresponding values for `COc1ccc(-c2cc(-c3ccc(O)cc3)nc(N)c2C#N)cc1` are 27.8% (active), 58.3% (active), 49% (active) and -19.5%.
For `O=C(CSc1nnc(Cc2cccs2)n1Cc1ccco1)Nc1ccc(Cl)cc1Cl` the same measures were 9.49%, 51.8% (active), 47.5% (active) and 19.1%.
Regarding `N#CC(=C1C=CC(=NO)C(Cl)=C1)c1ccccc1`, the inhibition in test [1] is 26%; in test [2], 41.8% (active); in test [3] it was 61.3% (active); in test [4] it was 22.2%; in test [5], -5.64%; in test [6] it was 20.3%.
Consider `CSCc1c(C(=O)Nc2ccccc2N2CCOCC2)oc2ccccc12`, for which the inhibition in test [1] is 7.6%; in test [2], 65.9% (active); in test [3], 62.5% (active); in test [4], 14.2%.
Regarding `O=C(Nc1cccc2ncccc12)c1ccc([N+](=O)[O-])o1`, the inhibition in test [1] was 16.2%; in test [2] it was 69.9% (active); in test [3], 64.4% (active); in test [4] it was -17.5%.
For `CC(=O)Nc1cc(-c2ccc(S(C)(=O)=O)cc2)cn2c(-c3ccc(F)c(Cl)c3)cnc12` the same measures were 12.9%, 61.1% (active), 51.7% (active) and 3.98%.
For `Cc1cc(OCC(=O)NCc2cccnc2)c2c(C)c(C)c(=O)oc2c1` the same measures were 9.8%, 61.8% (active), 50.5% (active) and -8.94%.
For `Cc1cc2oc(=O)cc(-c3ccccc3)c2c(C)c1-c1ccc(N(C)C)cc1`, the inhibition in test [1] is 0.45%; in test [2], 52% (active); in test [3] it was 51.3% (active); in test [4] it was 12.6%.
For `CCc1cc(=O)oc2c(C)c(OCC(=O)NCCCN3CCCC3=O)ccc12` the same measures were 8.43%, 52.1% (active), 48.4% (active) and -11.3%.
Regarding `COc1ccc(S(=O)(=O)N2CCCCC2)cc1NC(=O)c1ccc([N+](=O)[O-])o1`, the inhibition in test [1] is 25.8%; in test [2], 74.9% (active); in test [3] it was 68.1% (active); in test [4] it was 18.6%.
